p53 reactivation: restores transcriptional activity of mutant p53; H1299 p53-A138V BP100-luciferase reporter, luminescence, 24 h; AID 504706; hit rate 0.063% among 320,000; Potency, µM (series often up to 92.2 µM), for inactives: top-dose activity change, positive = activation, most hits filed as activators; also: % of control where 0% means no effect; nearly all actives have a fitted effect of over 45% in size
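p53-null H1299 cells stably carrying temperature-sensitive p53-A138V and a BP100-luciferase reporter were pinned with compounds (4-point, 1:5 series) and held 24 hrs at 37 deg C. Luminescence was read 10 min after detection reagent.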
KAT2A inh: blocks human GCN5L2 histone acetyltransferase | GCN5L2 HAT assay, ThioGlo1 CoA-SH fluorescence | Potency, µM (top dose mostly 58.9 µM), inactives show at the highest dose activity change, negative = inhibition, hits mostly inhibitors | AID 504327 | hit rate 0.21% among 390,000; also: % is scaled to controls: 0 for no effect and ±100 for the full control effect
Target sequence (Q92830 whole entry, looked up): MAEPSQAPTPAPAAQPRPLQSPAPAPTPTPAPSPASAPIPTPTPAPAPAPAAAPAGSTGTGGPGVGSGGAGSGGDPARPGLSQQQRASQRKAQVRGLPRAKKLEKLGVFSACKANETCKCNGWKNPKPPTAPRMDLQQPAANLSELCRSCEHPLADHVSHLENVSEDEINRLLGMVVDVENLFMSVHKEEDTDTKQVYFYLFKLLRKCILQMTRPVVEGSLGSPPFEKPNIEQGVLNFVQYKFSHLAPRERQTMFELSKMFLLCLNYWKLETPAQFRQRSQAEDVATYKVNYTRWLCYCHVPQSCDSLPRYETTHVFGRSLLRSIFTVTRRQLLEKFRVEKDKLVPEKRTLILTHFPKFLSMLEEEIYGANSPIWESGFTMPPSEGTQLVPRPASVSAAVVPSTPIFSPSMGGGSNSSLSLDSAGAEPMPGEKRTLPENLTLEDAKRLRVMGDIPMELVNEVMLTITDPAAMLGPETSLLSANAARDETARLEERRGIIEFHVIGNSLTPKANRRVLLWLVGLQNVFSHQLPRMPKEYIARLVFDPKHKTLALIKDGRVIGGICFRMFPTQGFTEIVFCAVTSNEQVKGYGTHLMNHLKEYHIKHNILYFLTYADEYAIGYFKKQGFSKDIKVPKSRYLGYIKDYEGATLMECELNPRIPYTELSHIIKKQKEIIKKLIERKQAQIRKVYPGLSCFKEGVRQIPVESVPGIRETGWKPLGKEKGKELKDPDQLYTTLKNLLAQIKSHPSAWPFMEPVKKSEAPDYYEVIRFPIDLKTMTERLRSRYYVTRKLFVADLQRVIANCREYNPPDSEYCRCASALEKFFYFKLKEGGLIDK
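Free CoA generated was detected with ThioGlo1 (50uM) fluorescence at Ex340nm/Em540nm, read immediately and after 20 min at room temperature. Enzyme, 20 nM in HEPES pH 7.5 buffer, saw compounds 15 min before adding 75uM H3(1-25) peptide and 70uM acetyl-CoA.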
S-ASM inh: blocks human secretory acid sphingomyelinase | P17405 | placental ASM, HMU-PC fluorogenic substrate, 60 min | AID 504937 | hit rate 0.006% among 340,000 | Potency, µM (series often up to 57.5 µM), for inactives: top-dose activity change, negative = inhibition, actives largely listed as inhibitors
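Human placenta-derived ASM enzyme was preincubated with compound for 10 minutes at room temperature, then given fluorogenic substrate HMU-PC0 (9 uM final) for 60 minutes at 37 °C; a pH 10 stop preceded fluorescence reading at Ex 386/Em 447 nm.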
Tb PFK inh: blocks T. brucei phosphofructokinase; O15648; Potency, µM (top dose mostly 57.5 µM), without a hit: at the highest dose activity, negative = inhibition, actives largely listed as inhibitors; AID 485367; hit rate 0.17% among 330,000; T. brucei PFK, ADP-Glo luminescence;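 also: 0% = uninhibited 1x PFK enzyme wells and -100% = no-enzyme wells; nearly all actives have a fitted effect of over 60% in size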
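Compounds were pin-transferred as a titration series up to 57 uM into substrate buffer (0.5 mM F6P, 0.1 mM ATP, pH 8.0), then 1.25 nM PFK was added and reactions ran 45 min before ADP-Glo detection.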
ERG Ets-DNA blk: inhibitors of human ERG Ets domain-DNA interaction | P11308 | Potency, µM (doses to about 76.9 µM), without a hit: at the highest dose FP activity, negative = inhibition, most hits filed as inhibitors | fluorescence polarization, His-ERG Ets domain / labelled DNA | hit rate 0.028% among 370,000; active = well fitted inhibition curve with a large enough effect in the polarisation, with a control signal flat; inconclusive = small, poorly fitted or top-dose-only effect, or effect the other way, or a change in a side signal; inactive = no such curve, though single readings can be large or run the other way; the % refers to the polarisation;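 also: polarization taken with two DNA probes labelled with fluorescein and Texas red; % of control where 0% means no effect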
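His-tagged ERG Ets domain (1 uM in the protein solution; 300mM KCl, 50mM Tris-HCl, 1mM EDTA, 1mM DTT, pH 7.5) received compound, then a probe mix of 5 nM fluorescein-DNA and 100nM Texas-615-DNA. Fluorescence polarization was read for both dyes.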
A-T KAP1 phos: candidate therapy for ataxia-telangiectasia. F2112 A-T fibroblasts, KAP-1 phosphorylation AlphaLISA; neocarzinostatin DNA damage 30 min before lysis. Potency, µM (highest dose often 57.5 µM), for the others: top-dose activation, hits mostly activators. hit rate 0.19% among 320,000; also: % of control where 0% means no effect; nearly all actives have a fitted effect of over 45% in size
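hTERT-immortalized A-T patient fibroblasts (F2112), 500 cells/well in OPTI-MEM, 1% FBS, got compounds for 60 min, then NCS for 30 min at 37C. Lysates were then assayed for phospho-KAP-1 by AlphaLISA (anti-pKAP1 donor, anti-KAP1 acceptor beads), 6 hr at 25C.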
* marks the source's active call; other numbers are inactive results; i = inactive; ? = inconclusive; . = not tested or not shown; ! = repeats disagree. Compounds with a hit are over-represented: about 0.55% of the library has one in this group of screens. Unless noted, calls follow the shape of the dose curve; as a rule, active = well fitted curve in the direction sought with a large enough effect; inconclusive = small, poorly fitted or top-dose-only effect, or another doubt; inactive = no such curve, though single readings can be large; an effect the other way counts as inactive or inconclusive. Potency is read from the fitted curve at half-maximal effect.

SMILES | p53 reactivation | KAT2A inh | S-ASM inh | Tb PFK inh | ERG Ets-DNA blk | A-T KAP1 phos
CCOc1cc(N2CCOCC2)c(OCC)cc1NC(=O)Cc1ccccc1OC | -5% | 28µM* | -2% | -17% | -1% | 3%
CC1=NN(c2ccc(C)c(C)c2)C(=O)/C1=C\C=C\c1ccc([N+](=O)[O-])o1 | 10% | ? | 1% | 8% | 29% | 32µM*
O=C(Cn1cc(SCc2ccccc2F)c2ccccc21)N1CCCCC1 | . | -12% | . | . | -7% | .
CCc1cccc(-n2c(=O)c3cccnc3n2CC(=O)Nc2ccc(OC)c(Cl)c2)c1 | . | 17% | . | . | 12% | .
Cc1ccc(C2=NS(=O)(=O)N(C)C(C(=O)N3CCOCC3)=C2)cc1 | 7% | 10µM* | 1% | 1% | 3% | 7%
Cc1ccccc1-c1nc(NC2CCNCC2)c2ccccc2n1 | . | -1% | . | . | . | .
COc1ccc(OC)c(C2NC(=O)NC(C)=C2C(=O)Nc2ccc(F)cc2)c1 (stereo unspecified) | . | -8% | . | . | 4% | .
Cc1ccc(-c2cc(C(=O)NCCN3CCOCC3)c3ccccc3n2)o1 | . | 13µM* | i | -3% | 1% | 9%
COc1ccc(-c2cc(C(=O)N3CCN(c4cccc(C)c4C)CC3)c3ccccc3n2)cc1OC | 0% | -12% | 27% | 0% | -9% | 5%
COc1ccc(-c2csc(Nc3ncccc3C)n2)cc1 | 45µM* | -15% | -3% | 2% | 5% | 14%
Cc1cc(=O)oc2c(C)c(OCC(=O)N3CCN(c4cccc(Cl)c4)CC3)ccc12 | -11% | -4% | -10% | 21µM* | -12% | 4%
COc1ccccc1NC(=O)c1cccc(S(=O)(=O)N2CCCCCC2)c1 | . | -8% | . | . | -4% | .
Cc1cc(C)n(-c2ccc(S(=O)(=O)N3CCOCC3)cc2[N+](=O)[O-])n1 | 2% | -7% | 1% | 6% | -2% | 40µM*
CCCCCCCCCn1ccc(=N)cc1 | -9% | -7% | -1% | 4% | 1% | 3.2µM*
COc1ccc(OC)c(NC(=O)N2CC3CCCN3c3ccccc32)c1 (stereo unspecified) | . | -6% | . | . | -1% | .
C[C@H](NC(=O)c1nc[nH]c1C(=O)N[C@@H](Cc1ccccc1)C(=O)OCc1ccccc1)C(=O)OCc1ccccc1 | 12% | ? | -7% | 3% | 4% | 7%
O=C(Nc1ccc2nc(-c3ccco3)c(-c3ccco3)nc2c1)N1CCCCCC1 | ? | 14µM* | i | -28% | 2% | -3%
Cc1ccc2c(c1)-c1cc(C)nn1C(c1cc(Br)ccc1O)N2 (stereo unspecified) | . | -14% | . | . | -3% | .
COC(=O)c1ccc(C(=O)Nc2ccc(F)cc2)cc1 | ? | -6% | 5% | -7% | -11% | 28µM*
O=C(C1=NN(c2ccccc2)C2C(=O)N(c3ccc(Cl)cc3)C(=O)C12)c1ccccc1 (stereo unspecified) | -11% | -6% | 7% | -1% | -8% | -3%
COc1ccc(-c2cc(C(=O)Nc3cccc(C(C)=O)c3)no2)cc1 | 0% | -1% | 0% | -1% | 0% | .
Cc1cc(=O)oc2c(C)c(OCC(=O)N3CCN(c4ccccc4)CC3)ccc12 | -17% | -1% | -2% | -2% | -2% | 5%
Clc1cccc(-n2ncc3c(NCCC4=CCCCC4)ncnc32)c1 | . | -5% | . | . | -12% | .
CC(=O)O[C@]1(C(C)=O)CC[C@H]2[C@@H]3C[C@H](C)C4=CC(=O)CC[C@]4(C)[C@H]3CC[C@@]21C | 0% | -5% | -1% | -15% | 25µM*! | 12%
CCOc1ccc(-c2oc3ccccc3c(=O)c2O)cc1OCC | . | -15% | . | . | -15% | .
SMILES | p53 reactivation | KAT2A inh | S-ASM inh | Tb PFK inh | ERG Ets-DNA blk | A-T KAP1 phos
CCCCCCCCCC(=O)O | 5% | -3% | -1% | 3% | 1% | 14%
COc1ccc(NC(=O)N2CC3(CCN(C(=O)c4cnccn4)CC3)C2)cc1 | . | -9% | . | . | . | .
COCCNc1nc(-c2c(C)noc2C)nc2ccccc12 | . | -18% | . | . | . | .
CCOC(=O)Cc1c(C)c2ccc(N(CC)CC)cc2oc1=O | 8% | ? | i | 2% | -3% | 25µM*
Cc1c(C)c2cc(Cl)c(O)c(CN3CCN(C)CC3)c2oc1=O | -1% | 25µM* | i | 1% | -4% | 13%
Cc1ccc(Nc2n[nH]c(C)c2[N+](=O)[O-])cc1C | 22µM* | 0% | -2% | 0% | -16% | -1%
Cc1ccc(S(=O)(=O)c2cc3c(=O)n4ccccc4nc3n(Cc3ccco3)c2=N)cc1C | 2% | 16µM* | 187% | -9% | 6% | 11%
COc1cccc(CNC(=O)c2ccc3nc(-c4ccccc4)c(-c4ccccc4)nc3c2)c1OC | . | -13% | . | . | 10% | .
COc1ccccc1CNC(c1ccccc1)c1ccccc1 | -20% | 2% | -1% | 3% | 11% | 28µM*
COc1ccc(NC(=O)c2cc3ccccc3oc2=O)c(OC)c1 | 25% | -3% | 1% | -2% | -6% | -5%
COc1ccccc1C(=O)NC(=O)Nc1cccc(Cl)c1 | ? | -4% | -1% | 10% | 6% | 3.5µM*
COC(=O)C1=CN(C2CC2)C=C(C(=O)OC)C1c1ccc(C(F)(F)F)cc1 | -3% | -20% | i | -5% | -7% | 27%
CCN1CCN(Cc2ccc(NC(=O)c3ccc(C)c(NC(=O)c4ccno4)c3)cc2C(F)(F)F)CC1 | 2% | -1% | 1% | 3% | 8% | -13%
CC[C@H](C)[C@H](NC(=O)[C@@H]1CCCN1C(=O)[C@H](Cc1cnc[nH]1)NC(=O)[C@H](CCCCNC(=O)[C@H](CCCN=C(N)N)NC(=O)OCc1ccccc1)NC(=O)[C@H](Cc1ccc(O)cc1)NC(=O)c1cccnc1)C(=O)O | . | 18% | . | . | . | .
Cc1nn(C)c(Cl)c1NC(=O)OCc1ccc(Cl)cc1Cl | -2% | 2% | 1% | 0% | -3% | 4%
CC1(COc2ccc(C[C@H]3SC(=O)NC3=O)cc2)CCCCC1 | . | 35µM* | . | . | . | .
O=C(/C=C/c1ccc(OCCCF)cc1)NCc1ccc(Cl)cc1 | 1% | 3.5µM* | -2% | -7% | -1% | 2%
Cc1c(C(=O)Nc2nnc(C3CC3)s2)oc2ccccc12 | 5µM* | -3% | -7% | -1% | -8% | 0%
O=C(/C=C/c1ccccc1)NC(=O)c1ccccc1O | 28µM* | 0% | 5% | 25% | 3% | 4%
Cc1nn(C)c2c1c(C(F)(F)F)cc(=O)n2CC(=O)NC(C)(C)C | . | -10% | . | . | 6% | .
CCCc1nc(N)sc1C(=O)OCC | -3% | 0.89µM* | 2% | -3% | -15% | -3%
Cc1cccc(C)c1OCc1cc(C(=O)N2CC3C[C@@H]4CC2C[C@H](C3)C4)no1 | -19% | 1% | -5% | 13% | 3% | 16%
CC[C@H](C)[C@H](NC(=O)CNC(=O)COc1cc2c(c3oc(=O)cc(C)c13)CCC(C)(C)O2)C(=O)O | 8% | 22µM* | 65% | 4% | 2% | -4%
C[N+]1(CC2COC(c3ccccc3)(C3CCCCC3)O2)CCCCC1 (stereo unspecified) | . | 22µM* | . | . | . | .
Cc1ccc(CNC(=O)CCS(=O)(=O)c2ccc(Br)cc2)cc1 | -1% | ? | -2% | ? | -7% | 1%
